The panel holds about 83,000 compounds, 20% with a hit somewhere; the sample as a whole holds those more often.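 Results are percent growth after 48 hours of single-concentration exposure. 100 means growth as in untreated cells, lower positive values show inhibition; negative values down to -100 show cell death.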 A number with no mark means an inactive call. The source made the active and inactive calls. Rule for the calls: active = growth percent below 10; inactive = the rest.
Experiments:
Test in all cases: NCI-60 one-dose screen, 48 h (100 = growth as untreated, 0 = no growth, -100 = all killed)
Settings in all cases: 10 µM unless noted
DU-145 prostate = system: DU-145 prostate
K-562 leukemia = system: K-562 leukemia
MALME-3M melanoma = system: MALME-3M melanoma
MDA-MB-231 breast = system: MDA-MB-231 breast
RXF 393 renal = system: RXF 393 renal
SF-268 CNS = system: SF-268 CNS
SF-295 CNS = system: SF-295 CNS
SF-539 CNS = system: SF-539 CNS
UACC-257 melanoma = system: UACC-257 melanoma
M14 melanoma = system: M14 melanoma
HCT-15 colon = system: HCT-15 colon
HT29 colon = system: HT29 colon
SNB-75 CNS = system: SNB-75 CNS
SNB-19 CNS = system: SNB-19 CNS
U251 CNS = system: U251 CNS
PC-3 prostate = system: PC-3 prostate
SK-MEL-5 melanoma = system: SK-MEL-5 melanoma
UACC-62 melanoma = system: UACC-62 melanoma
LOX IMVI melanoma = system: LOX IMVI melanoma
SK-MEL-28 melanoma = system: SK-MEL-28 melanoma

| Structure (SMILES) | growth (DU-145 prostate) [%] | growth (K-562 leukemia) | growth (MALME-3M melanoma) | growth (MDA-MB-231 breast) [%] | growth (RXF 393 renal) | growth (SF-268 CNS) [%] | growth (SF-295 CNS) | growth (SF-539 CNS) [%] | growth (UACC-257 melanoma) [%] | growth (M14 melanoma) [%] | growth (HCT-15 colon) | growth (HT29 colon) [%] | growth (SNB-75 CNS) | growth (SNB-19 CNS) [%] | growth (U251 CNS) [%] | growth (PC-3 prostate) [%] | growth (SK-MEL-5 melanoma) | growth (UACC-62 melanoma) | growth (LOX IMVI melanoma) | growth (SK-MEL-28 melanoma) [%] |
| --- | --- | --- | --- | --- | --- | --- | --- | --- | --- | --- | --- | --- | --- | --- | --- | --- | --- | --- | --- | --- |
| Cn1cc(-c2nn3cc(-c4ccncc4)nc3s2)c2cc(F)ccc21 | 90.8 | 19.7% | 65.5% | 63.3 | 88% | 94.8 | 96.7% | 87 | 111 | 93.4 | 38.7% | 68.8 | 65% | 90.1 | 98.3 | 68.3 | 87.6% | 75.9% | 10.5% | 105 |
| COc1ccc2[nH]cc(-c3nn4cc(-c5ccncc5)nc4s3)c2c1 | 88.8 | 28.5% | 86.3% | 82.3 | 96% | 86.9 | 62.8% | 88.3 | 109 | 82.8 | 37.8% | 66.6 | 61.7% | 75.3 | 67.9 | 45.7 | 67.4% | 63.8% | 57.8% | 112 |
| O=C(Nc1cccc(C(F)(F)F)c1)N1CCN(c2cc(-c3cn(-c4ccccc4)nc3-c3cccc(O)c3)ccn2)CC1 | 61.2 | 30.6% | 46.3% | 54 | 46.7% | 59.4 | 22.8% | 54.7 | 67.6 | 41.2 | 22.2% | 24.5 | 71.8% | 57.4 | 48.1 | 28.2 | 40.2% | 40% | 25.5% | 55 |
| C/C(=C(/C)C1CC1CCNC1CCC(NC(=O)OC(C)(C)C)CC1)c1ccccc1 (stereo not given) | 84.6 | 0.99% (active) | 36.6% | 72.9 | 42.7% | 84.7 | 77.8% | 63.5 | 55.4 | 21.3 | 42.6% | 11.9 | 60.1% | 91.3 | 61.3 | 63.8 | 45.7% | 83.1% | 10.2% | 35.5 |
| Cc1ccc([C@H]2c3[nH]c4ccccc4c3C[C@H]3C(=O)N(CCCCCCC(=O)NO)CC(=O)N23)s1 | 71.5 | 35.8% | 22.9% | 72.2 | 59.7% | 88.5 | 78.1% | 58 | 53.5 | 63.5 | 93.6% | 56 | 35.8% | 62.7 | 65 | 61.9 | 40.5% | 33.3% | -93.2% (active) | 48.3 |
| CSc1ccc(C(=NNS(=O)(=O)c2ccc(C)cc2)c2ccc(Cl)cc2)cc1 | 108 | 94.6% | 89.9% | 104 | 101% | 95.3 | 96.9% | 102 | 100 | 103 | 101% | 99.8 | 85.4% | 105 | 103 | 86.4 | 99.3% | 90.1% | 106% | 102 |
| CC1=C(C)C(=O)C(Nc2ccc3c(c2)OCCO3)=C(Br)C1=O | 107 | 4.46% (active) | 122% | 88.3 | 100% | 97.8 | 94.7% | 105 | 102 | 106 | 98.1% | 108 | 83.7% | 98.5 | 103 | 86 | 89.1% | 92.1% | 20.3% | 107 |
| COc1ccc(-c2cc(-c3ccc(N(C)C)cc3)n3c(n2)nc2ccccc23)cc1 | 73.3 | 20.8% | 118% | 75.2 | 86.5% | 76.9 | 48.6% | 82.6 | 58 | 29.1 | 50.7% | 54.1 | 95.2% | 67.2 | 40.5 | 28.1 | 3.05% (active) | 48.2% | 66.3% | 77 |
| O=C(O)CC1CCN(c2ccc3nnc(Cl)n3n2)CC1 | 107 | 105% | 102% | 112 | 109% | 100 | 102% | 102 | 109 | 94.6 | 98.8% | 101 | 84.7% | 100 | 110 | 104 | 101% | 95.5% | 95.6% | 102 |
| Cc1ccc(CSC2=C(Cl)CN(c3ccc(Cl)cc3)C2=O)cc1 | 108 | 100% | 96.9% | 107 | 111% | 108 | 101% | 103 | 107 | 107 | 99.2% | 116 | 103% | 93.5 | 101 | 107 | 99.8% | 94.7% | 33.9% | 104 |
| COc1ccc(/C=N/NC(=O)CSc2nc(-c3cnccn3)cc(-c3cccs3)c2C#N)cc1OC | 100 | 95.5% | 69.1% | 50.1 | -12.9% (active) | 70.5 | 83.1% | 36.7 | 91.7 | 77.5 | 89.1% | 60.9 | 81.9% | 78.1 | 21 | 80.8 | 34.8% | 19.8% | 59.9% | 98.2 |
| COc1ccccc1N1CCN(C2=C(Cl)C(=O)c3ncccc3C2=O)CC1 | 48 | 9.05% (active) | 58.8% | 86.4 | 71% | 87.6 | 107% | 95 | 95 | 88.1 | 55.5% | 111 | 86% | 88.8 | 102 | 79 | 96.4% | 83% | 50.2% | 98.4 |
| COc1cc(C(C)=C(c2ccc(OCCN(C)C)cc2)c2ccc(OCCN(C)C)cc2)ccc1F | 102 | 93.3% | 92.6% | 102 | 90.6% | 98.5 | 100% | 101 | 111 | 110 | 101% | 108 | 100% | 98.2 | 106 | 110 | 96.6% | 97.8% | 95.3% | 109 |
| Cc1ccc(-c2cc3nc(C(Cl)Cl)nc(-c4ccc(S(=O)(=O)N(C)C)cc4)n3n2)cc1 | 85.3 | 41% | 100% | 95.1 | 90.1% | 98.7 | 86.2% | 80.3 | 100 | 93.1 | 74.9% | 66.5 | 108% | 89.4 | 83.8 | 91.7 | 91.5% | 88.9% | 45.7% | 99.5 |
| CC[C@]12CC(C(=O)OC)=C3Nc4ccccc4[C@@]34CCN(C14)[C@@H]1c3cc4c(cc3O[C@@H]1[C@H]2O)NC1=C(C(=O)OC)C[C@@]2(CC)C3N(CC[C@@]143)C[C@H]1O[C@H]12 (stereo not given in full) | 41.9 | 6.04% (active) | 5.67% (active) | 22.2 | -17.9% (active) | 29.4 | 9.12% (active) | 15.5 | 24.8 | 17.6 | 3.59% (active) | 12.2 | -4.96% (active) | 14.2 | 19.2 | 10.1 | -75.7% (active) | 8.9% (active) | -64.6% (active) | 20.7 |

Reference: PubChem BioAssay (NCI)
